Assay outcomes (PubChem BioAssay)
FAK inh: inhibitors of human focal adhesion kinase; Q05397; biochemical FAK kinase activity assay; hit rate 0.84% among 97,000; AID 727; inhibition, %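 (tested at 7 µM)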
Target sequence (Q05397 whole entry, looked up): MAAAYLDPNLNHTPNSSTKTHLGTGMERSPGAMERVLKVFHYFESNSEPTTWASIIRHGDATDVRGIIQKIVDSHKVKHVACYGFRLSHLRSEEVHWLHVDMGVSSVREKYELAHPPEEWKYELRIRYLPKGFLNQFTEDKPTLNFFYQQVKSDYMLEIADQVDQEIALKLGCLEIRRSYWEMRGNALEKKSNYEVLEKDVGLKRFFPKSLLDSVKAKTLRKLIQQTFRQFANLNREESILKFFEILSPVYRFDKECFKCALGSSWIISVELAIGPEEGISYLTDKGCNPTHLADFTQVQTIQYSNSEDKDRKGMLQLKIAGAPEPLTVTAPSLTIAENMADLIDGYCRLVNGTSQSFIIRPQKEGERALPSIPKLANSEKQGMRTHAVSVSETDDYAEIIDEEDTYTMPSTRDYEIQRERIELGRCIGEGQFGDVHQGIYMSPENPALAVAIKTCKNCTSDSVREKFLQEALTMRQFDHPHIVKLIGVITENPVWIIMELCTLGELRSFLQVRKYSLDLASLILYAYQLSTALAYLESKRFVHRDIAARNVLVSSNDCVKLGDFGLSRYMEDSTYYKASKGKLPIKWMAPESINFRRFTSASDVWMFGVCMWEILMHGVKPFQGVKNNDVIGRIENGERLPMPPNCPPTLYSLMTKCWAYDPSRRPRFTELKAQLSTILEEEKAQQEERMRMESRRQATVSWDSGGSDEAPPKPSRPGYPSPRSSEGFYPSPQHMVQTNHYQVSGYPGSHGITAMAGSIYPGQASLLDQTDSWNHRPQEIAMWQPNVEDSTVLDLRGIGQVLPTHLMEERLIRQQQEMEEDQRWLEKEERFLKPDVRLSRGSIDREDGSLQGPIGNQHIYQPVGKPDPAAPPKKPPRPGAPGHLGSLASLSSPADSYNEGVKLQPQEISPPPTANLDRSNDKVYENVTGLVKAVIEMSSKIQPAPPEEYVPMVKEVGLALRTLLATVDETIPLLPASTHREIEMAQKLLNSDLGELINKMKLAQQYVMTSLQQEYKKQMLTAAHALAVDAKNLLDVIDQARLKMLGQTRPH
EphB4 antag: blocks human EphB4 binding to ephrin-B2 | EphB4 LBD / TNYL-RAW-Alexa532 peptide, fluorescence polarization | inhibition, % at 7 µM | hit rate 0.15% among 97,000 | AID 720;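 active = inhibition above the screen-wide mean inhibition plus 3 SD, cut at about 15% in these data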
PLK1 kinase inh: PLK1 (human) kinase inhibition | inhibition, % at 10 µM | recombinant PLK1 kinase, TR-FRET peptide phosphorylation | hit rate 0.53% among 97,000;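 active = inhibition of 50% or more in the single-concentration screen; inactive = inhibition below 50%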
Plk1 PBD FP: inhibitors of human Plk1 polo box domain binding | inhibition, %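 (tested at about 20 µM)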 | Plk1 PBD phosphopeptide binding, fluorescence polarization | hit rate 0.13% among 97,000 | P53350 | AID 693; in the data active = inhibition above about 34%, passing the limit was not always enough
Smad3 inh: Smad3 (human) transcription factor binding inhibition; P84022; TR-FRET Smad3/Dy647-FoxH1 peptide binding, europium anti-His; inhibition, % at 25 µM; hit rate 0.29% among 88,000; AID 630;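 active = compounds that reduce the energy-transfer binding signal between the protein and its labelled peptide by more than half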
FAK inh conf: FAK (human) inhibition confirmed; shares compounds with FAK inh; FAK kinase biochemical inhibition assay; inhibition, % at 7 µM; hit rate 28% among 750; AID 794
Large screens that a line does not name were inactive (follow-up assays come after a bar, where shown); [ ] = dose if it differs, or a comment. A selection: hits, their analogues and other compounds. The true share with any hit is near 1.5%. Rule as the data show it, unless noted: active = inhibition above about 19%; inactive = the rest.

Cn1c(SCC(=O)N2CCCCCC2)nc2c([nH]c3ccccc32)c1=O	none
Oc1ccc2ccccc2c1C=Nc1ccc(N2CCOCC2)cc1	FAK inh 46 | FAK inh conf 49
Cc1ccc(NCc2nnc(SCC(=O)N3CCCCC3)n2CC2CCCO2)c(C)c1 (centres undefined)	none
CCN(CC)CCCOc1nc(C)nc2c1oc1ccccc12	FAK inh 19 | FAK inh conf inactive
CCCOc1ccc(/C=N/NC(=O)c2ccc(Cn3cc([N+](=O)[O-])cn3)o2)cc1	FAK inh 24 (no result: Smad3 inh) | FAK inh conf inactive
CCOc1ccc(N(CC(=O)Nc2cccc(Cl)c2)S(=O)(=O)c2c(C)noc2C)cc1	none
COc1ccc(/C=N/NC(=O)c2ccn[nH]2)cc1COc1ccc(Cl)cc1Cl	FAK inh 21 (no result: Smad3 inh) | FAK inh conf inactive
CCOC(=O)C1CCN(c2nc3cc(OC)ccc3cc2C#N)CC1	FAK inh 19 | FAK inh conf inactive
Cc1cc(C)n(-c2nc3ccccc3nc2NCCc2ccccc2)n1	none
O=C(c1cnn2ccccc12)N(Cc1ccco1)C1CCCC1	none
COc1ccc2oc(=O)c(-c3nnc(NCc4ccco4)s3)cc2c1	FAK inh 21 | FAK inh conf inactive
O=C1CC2CS(=O)(=O)CC2N1c1ccc(Oc2ccccc2)cc1 (centres undefined)	none
COc1ccc(N2Cc3cccc(C(=O)N4CCN(C(=O)c5ccco5)CC4)c3C2=O)cc1	FAK inh 49 | FAK inh conf inactive
c1ccc2c3c([nH]c2c1)-c1[nH]ncc1CC3	FAK inh 42 | FAK inh conf 20
COc1ccc(OC)c(N2C(=O)[C@@H]3C(c4ccccc4Cl)=NO[C@@H]3C2=O)c1	FAK inh 19 | FAK inh conf inactive
Cc1cc(C)n2c(SC/C(O)=C(\C#N)c3nc4ccccc4[nH]3)nnc2n1	FAK inh 22 | FAK inh conf inactive
COc1nnc(-c2ccc(N3CCCCC3)c(NC(C)=O)c2)c2ccccc12	FAK inh 20 | FAK inh conf 19
CCc1c(C)nc(SCC(N)=O)c(C#N)c1C	none
O=c1[nH]nnc2sc3c(c12)CCCC3	FAK inh 27 | FAK inh conf inactive
S=C1NCCOCCOCCOCCOCCNC(=S)NCCOCCOCCOCCOCCN1	none
c1ccc(NCc2cccnc2)cc1	none
CCn1c2ccccc2c2nc3cc(OC)c(OC)cc3nc21	none (no result: Smad3 inh)
c1ccc2c(c1)ncn2-c1ccc(-c2ccnc(-c3ccncc3)n2)cc1	FAK inh 29 (no result: Smad3 inh) | FAK inh conf inactive
COc1ccc(C2=NO[C@@H]3C(=O)N(c4c(C)cccc4C)C(=O)[C@H]23)cc1OC	none
COc1ccc(NC(=O)[C@@H]2[C@@H]3C(=O)N(C4CCCCC4)C(=O)[C@@H]3C3c4ccccc4C=CN32)cc1 (some centres undefined)	none
Cn1cnnc1SCC(=O)Nc1sc2c(c1C(N)=O)CCC2	FAK inh 23 | FAK inh conf inactive
CCOc1ccc2nc(NC3=NC(C)(C)C=C(C)N3)nc(C)c2c1	none (no result: Smad3 inh)
COc1ccc(O)c(/C=N/NC(=O)c2ccc(OCc3cccc(Br)c3)cc2)c1	FAK inh 19 (no result: Smad3 inh) | FAK inh conf inactive
O=C(O)C1C2C=CC3(CN(Cc4ccccn4)C(=O)C13)O2 (centres undefined)	none
Cc1cccc(CN2CCN(C(c3ccccc3)c3ccc(Cl)cc3)CC2)c1 (centres undefined)	none (no result: FAK inh, EphB4 antag, PLK1 kinase inh, Plk1 PBD FP)
COc1ccc(N=Nc2cnc(C)nc2-c2ccccc2)cc1	none (no result: Smad3 inh)
CN1CCN(CC(=O)n2c3c(c4ccccc42)CCCC3)CC1	FAK inh 20 | FAK inh conf inactive
c1coc(-c2nnc3sc(Cc4cccs4)nn23)c1	FAK inh 25 | FAK inh conf inactive
O=C(N/N=C/c1ccncc1)c1cc2c(ccc3ccccc32)o1	FAK inh 52 (no result: Smad3 inh) | FAK inh conf inactive
COc1ccc(OCc2nn3c(-c4ccco4)nnc3s2)cc1	none
CCOC(=O)C1CCN(CC(O)COc2ccc(C(C)(C)C)cc2)CC1 (centres undefined)	none
Cc1cc2nnc(SC(C)C)n2c2ccccc12	none
CN1CCN(Cc2ccc(-c3ccc(Cl)cc3)o2)CC1	none
CC1SC(=NC(=O)c2ccco2)NC1=O (centres undefined)	none
O=C(CN1CCOCC1)NCc1ccccc1	none
O=C(Nc1ccc(-c2nc3ccc(NC(=O)c4cccs4)cc3[nH]2)cc1)c1cccs1	FAK inh 53, Smad3 inh 54[fluorescence artefact?] | FAK inh conf 47
O=C(O)c1ccccc1OCCOCCOc1ccccc1C(=O)O	FAK inh 38 | FAK inh conf 34
CC1CCCCN1c1ncnc2ccccc12 (centres undefined)	none (no result: Smad3 inh)
O=C(Oc1ccc(-c2cnc3ccccc3n2)cc1)c1ccc(Br)o1	FAK inh 47 | FAK inh conf 24
O=Cc1ccc2noc(-c3ccc(F)cc3)c2c1	FAK inh 34 | FAK inh conf 33
c1ccc2nc3c(nc2c1)[nH]c1ccccc13	none (no result: FAK inh, EphB4 antag, PLK1 kinase inh, Plk1 PBD FP)
O=C(O)c1ccccc1OCCOc1ccccc1C(=O)O	none
O=C1c2cccnc2C(=O)N1Cc1ccccc1	none (no result: FAK inh, EphB4 antag, PLK1 kinase inh, Plk1 PBD FP)
CCCOc1ccc(C2C(C(=O)OC)=CN(CCOC)C=C2C(=O)OC)cc1	none
Cc1ccc2c(c1)cc1c(=O)[nH]ncn12	FAK inh 37 (no result: Smad3 inh) | FAK inh conf inactive
Cc1ccc(NC(=O)CN2C(=O)S/C(=C/c3ccc(-c4cc(C(=O)O)ccc4C)o3)C2=O)cc1C	FAK inh 75 | FAK inh conf inactive
Cc1cc2n(c1)CCn1c(C)ccc1-2	FAK inh 23 | FAK inh conf inactive
Cn1c(SCC(=O)N2CCCCC2)nc2c([nH]c3ccccc32)c1=O	FAK inh 24 | FAK inh conf inactive
Cc1cc(=O)oc2cc(OCC3CC(c4ccc(N(C)C)cc4)=NO3)ccc12 (centres undefined)	none
Cc1cc(-c2csc(NC(=O)c3ccc(=O)n(C)n3)n2)c(C)n1CC1CCCO1 (centres undefined)	FAK inh 22 | FAK inh conf inactive
O=C1c2ccccc2C(=O)C1c1ccncc1	FAK inh 25 | FAK inh conf inactive
CCOC(=O)c1sc2ncn(C(C)C(=O)OC)c(=O)c2c1C (centres undefined)	none
Cc1ccc(S(=O)(=O)N2c3ccccc3NC(=O)CC2C)cc1 (centres undefined)	none (no result: Smad3 inh)
Cc1ccccc1-n1c(SC/C(O)=C(\C#N)c2nc3ccccc3[nH]2)nnc1-c1ccncc1	none (no result: FAK inh, EphB4 antag, PLK1 kinase inh, Plk1 PBD FP)
O=C1NC(=S)N/C1=C/c1ccc(-c2c(Br)cc([N+](=O)[O-])cc2Br)o1	FAK inh 36 (no result: Smad3 inh) | FAK inh conf inactive
CCOC(=O)c1c(NC(=O)CSc2nncn2C)sc(C)c1C	none
COc1ccc(C(=O)NCC(=O)OCc2cccc(Br)c2)cc1	none (no result: Smad3 inh)
Cc1occc1-c1nnc(SCC(=O)c2c[nH]c3ccccc23)n1C	none
O=P(O)(O)c1ccccc1OCc1ccccc1	FAK inh 84 | FAK inh conf 81
Cc1cc2nnc(SC(C)C#N)n2c2ccccc12 (centres undefined)	FAK inh 35 (no result: Smad3 inh) | FAK inh conf inactive
C=CCc1ccc(OCCn2cccc2C=O)c(OC)c1	none (no result: Smad3 inh)
O=C1c2ccccc2C(=O)c2c(NCc3cccnc3)cccc21	FAK inh 28 (no result: Smad3 inh) | FAK inh conf inactive
CCn1c(C)cc(/C=C2\SC(=O)N(CC(=O)Nc3ccc(C)c(C)c3)C2=O)c1C	none (no result: Smad3 inh)
